Laboratory results as given in PubChem BioAssay.
Activity calls are given as the source filed them.

test: plasmodial surface anion channel blockers, osmotic lysis – cell-based, P. falciparum Indochina, OD700, 1 h, primary screen (AID 1154); conditions: P. falciparum Indochina infected RBC osmotic lysis, higher = more signal, called active from +8 up or from −8 down

SMILES	z-score
COC(=O)C=C(CC(O)c1cccc(Cl)c1)OC (stereo not given)	19.4 (active)
COC(=O)[C@@]1(Cc2ccccc2)[C@H]2c3cc(C(=O)N4CCCC4)n(CC4CC4)c3C[C@H]2CN1C(=O)c1ccccc1	1.15 (inactive)
COCCOC(=O)N1C(=O)[C@@]2(c3cc(C#CCCO)ccc31)[C@H](c1ccc(OCCO)cc1)N1[C@H](c3ccccc3)[C@H](c3ccccc3)OC(=O)[C@H]1[C@@H]2C(=O)N1CCN(c2ncccn2)CC1	5.15 (inactive)
COC(=O)[C@@]1(Cc2ccc(F)cc2)[C@H]2c3cc(C(=O)N(C)C)n(Cc4ccc(S(C)(=O)=O)cc4)c3C[C@H]2CN1C(=O)c1ccccc1	1.32 (inactive)
CCC(CC)C(O)C1C=CC2C(=O)N(C)C(=O)C2N1Nc1ccccc1 (stereo not given)	1.11 (inactive)
C=CCNC(=O)[C@@H]1[C@H]2C(=O)O[C@H](c3ccccc3)[C@H](c3ccccc3)N2[C@H](c2ccc(OCCO)cc2)[C@@]12C(=O)Nc1ccc(C#CCCO)cc12	7.17 (inactive)
O=C(NCc1ccc(F)cc1)[C@H]1C[C@H]2C(=O)N[C@@H](Cc3ccccc3)C(=O)N2[C@H]1c1ccc(O)cc1	2.64 (inactive)
COC(=O)[C@@]1(Cc2ccc(F)cc2)[C@H]2c3cc(C(=O)N4CCCC4)n(Cc4cc(C)n(C)n4)c3C[C@H]2CN1C(=O)c1ccccc1	2.02 (inactive)
C=CC[C@]1(C(=O)N2CCCCC2)N=C(c2ccc(OCCCO)cc2)O[C@H]1c1ccccc1	18.8 (active)
CN1C(=O)C2C=CC(C(O)C3CCCCC3)N(Nc3ccc([N+](=O)[O-])cc3[N+](=O)[O-])C2C1=O (stereo not given)	1.72 (inactive)
C=C(C)C1C(=C)CN([C@H](CO)c2ccccc2)C1=O (stereo not given in full)	0.391 (inactive)
N#Cc1ccc(NN2C(C(O)c3c(F)cccc3Cl)C=CC3C(=O)N(c4ccccc4)C(=O)C32)cc1 (stereo not given)	22 (active)
[N-]=[N+]=Nc1ccccc1[C@H]1OC(c2ccc(OCCCO)cc2)=N[C@@]1(Cc1ccccc1)C(=O)O	32 (active)
O=C1NCC(=O)N2[C@@H]1C[C@@H](C(=O)O)[C@H]2c1cccc(OCCO)c1	2.24 (inactive)
COc1ccc(CCN2C(=O)[C@@]3(Cc4ccccc42)c2ccccc2C(=O)N(Cc2ccccc2C(F)(F)F)[C@H]3c2ccc(CO)cc2)cc1	0.074 (inactive)
CN(C)C(=O)[C@]1(Cc2ccccc2CN=[N+]=[N-])N=C(c2ccc(OCCCO)cc2)O[C@@H]1c1ccccc1CN=[N+]=[N-]	26.8 (active)
CC(C)C[C@@H]1NC(=O)[C@H]2C[C@@H](C(=O)NCCCCCCN)[C@@H](c3ccc(O)cc3)N2C1=O	1.9 (inactive)
C=C(CCCC)/C(=C/C[C@@H](OC(C)=O)c1ccccc1OCCO)c1cnc2ccccc2c1	21.1 (active)

SMILES	z-score
COC(=O)[C@@]1(Cc2ccccc2)[C@H]2c3cc(C(=O)N4CCCC4)n(Cc4cccc5ccccc45)c3C[C@H]2CN1C(=O)c1ccccc1	6.74 (inactive)
[N-]=[N+]=NCc1ccccc1[C@@H]1OC(c2ccc(OCCCO)cc2)=N[C@]1(CCS(=O)(=O)c1ccccc1)C(=O)NCc1ccccc1	16.4 (active)
O=C1C[C@]2(c3ccc([N+](=O)[O-])cc3)C(=O)N(CCN3CCOCC3)c3cc(CO)ccc3[C@H]2N1C1CCCCC1	1.23 (inactive)
O=C1O[C@@H](c2ccccc2)[C@@H](c2ccccc2)N2[C@@H](c3ccc(OCCO)cc3)[C@]3(C(=O)Nc4ccccc43)[C@@H](C(=O)NC[C@H](O)c3ccccc3)[C@H]12	6.58 (inactive)
Cc1ccc(C(C)CC(O)C2C=CC3C(=O)N(c4ccccc4)C(=O)C3N2Nc2ccc([N+](=O)[O-])cc2)o1 (stereo not given)	9.35 (active)
CC(C)C[C@@H]1NC(=O)[C@@H]2C[C@H](C(=O)NCCCCCN)[C@H](c3cccc(OCCO)c3)N2C1=O	3.07 (inactive)
C=C(CCCC)C(=O)CC[C@@H](OC(=O)c1cccnc1)c1ccc(CO)o1	3.22 (inactive)
COc1ccc(C(O)C2C=CC3C(=O)N(c4ccccc4)C(=O)C3N2Nc2ccc(C(C)C)cc2)cc1OCc1ccccc1 (stereo not given)	2.07 (inactive)
CC(C)[C@@H](CO)NC(=O)[C@H]1[C@@H](c2ccccc2)N(c2ccccc2)O[C@@H]1C	0.785 (inactive)
O=C1c2ccccc2[C@](Cc2ccccc2I)(C(=O)NC2CC2)[C@H](c2ccc(CO)cc2)N1C1CCCCC1	22.5 (active)
CC1CC/C=C\[C@H]2OC34C=CCN(Cn5nnc6ccccc65)C(=O)[C@H]3N(C(CO)C(C)C)C(=O)[C@@H]4C2C(=O)O1 (stereo not given in full)	2.43 (inactive)
C=CCOC(=O)[C@H]1[C@@H]2C(=O)O[C@@H](c3ccccc3)[C@@H](c3ccccc3)N2[C@@H](c2ccc(OCCOC(=O)[C@H]3C[C@H]4C(=O)N[C@@H](CC(C)C)C(=O)N4[C@H]3c3ccc(O)cc3)cc2)[C@]12C(=O)Nc1ccc(I)cc12	-0.414 (inactive)
COCCOC(=O)N1C(=O)[C@@]2(c3cc(C#CC4=CCCCC4)ccc31)[C@H](c1ccc(O)cc1)N1[C@H](c3ccccc3)[C@H](c3ccccc3)OC(=O)[C@H]1[C@@H]2C(N)=O	2.57 (inactive)
CN(C)CCCNC(=O)[C@@]1(c2ccc([N+](=O)[O-])cc2)CC(=O)N(C2CCCCC2)[C@@H]1c1ccc(CO)cc1I	14.8 (active)
COCCOC(=O)N1C(=O)[C@@]2(c3cc(C#CCCO)ccc31)[C@H](C(=O)N1CCc3cc(OC)c(OC)cc3C1)[C@H]1C(=O)O[C@H](c3ccccc3)[C@H](c3ccccc3)N1[C@@H]2c1ccc(O)cc1	1.49 (inactive)
CCCC[C@@H]1C[C@H]1[C@@H](NC(=O)c1ccco1)c1ccc(C(=O)OC)cc1	1.59 (inactive)
CCCCCN1CC=CC23O[C@@H]4/C=C\CCCOC(=O)C4[C@H]2C(=O)N(CCCO)[C@@H]3C1=O (stereo not given in full)	1.33 (inactive)
